From the supplement of paper PMC4100887
Structures can show the parent of a compound that is named as a salt. ± gives the standard deviation of the averaged measurements.

tested on: K562; assay: relative cell viability (ATPlite) vs untreated control, with imatinib (fraction); higher = less toxic; settings: 1 µM; 72 h; imatinib 0.125 µM

SMILES	relative cell viability
Cc1nc(-c2ccccc2)c(-c2ccncc2)o1	0.649 ± 0.16
CC(=O)O/N=C1/C(c2c(O)[nH]c3cc(Br)ccc23)=Nc2ccccc21 [GSK-3 Inhibitor X]	0.76 ± 0.036
COc1cc2ncnc(Nc3ccc(Cl)cc3Cl)c2cc1OC [Ste11 MAPKKK Activation Inhibitor]	0.71 ± 0.076
COc1cc2ncnc(Nc3ccc(Oc4ccccc4)cc3)c2cc1OC [Src Kinase Inhibitor I]	0.692 ± 0.05
CCOC(=O)c1c(C)[nH]c(/C=C2\C(=O)Nc3ccccc32)c1C [VEGF Receptor 2 Kinase Inhibitor I]	0.845 ± 0.075
O=C(Nc1ccc(-c2cn[nH]c2)cc1)C1COc2ccccc2O1 (configuration not stated) [Rho Kinase Inhibitor V]	0.687 ± 0.028
CCN(CC)C(=O)c1ccc(Nc2nc(OCC3CCCCC3)c3[nH]cnc3n2)cc1 [Cdk2 Inhibitor IV, NU6140]	0.672 ± 0.031
O=C(c1ccccc1)c1ccc(N2CCOCC2)cc1O [DNA-PK Inhibitor V]	0.756 ± 0.03
O=C1NC(=O)C(c2c[nH]c3ccccc23)=C1c1c[nH]c2ccccc12 [Bisindolylmaleimide IV]	0.851 ± 0.024
CC(C)(C)c1ccc(S(=O)(=O)Nc2ccc(-n3ccnc3)cc2)cc1 [Stem-Cell Factor/c-Kit Inhibitor, ISCK03]	0.742 ± 0.038
COc1ccc(COc2ccc(Cc3cnc(N)nc3N)cc2OC)cc1 [cFMS Receptor Tyrosine Kinase Inhibitor]	0.699 ± 0.007
O=C(Nc1cc(C(F)(F)F)cc(C(F)(F)F)c1)c1cc(Cl)ccc1O [IKK-2 Inhibitor V]	0.477 ± 0.011
COc1ccc(CNc2nc(N(CCO)CCO)nc3c2ncn3C(C)C)cc1 [Cdk2 Inhibitor III]	0.772 ± 0.058
O=C(Nc1cc(Cl)cc2c1[nH]c1cnccc12)c1cccnc1 [IKK Inhibitor X]	0.804 ± 0.023
COc1cc2ncnc(Nc3ccc(O)c(Br)c3)c2cc1OC [JAK3 Inhibitor II]	0.717 ± 0.032
Cc1cc(Nc2nc(-c3ccccc3)nc3ccccc23)n[nH]1 [GSK-3 Inhibitor XIII]	0.711 ± 0.034

SMILES	relative cell viability
c1cc(-c2cnn3cc(-c4ccc(OCCN5CCCCC5)cc4)cnc23)ccn1 [AMPK Inhibitor, Compound C]	0.834 ± 0.051
CN1C(=O)C(c2c[nH]c3ccccc23)=C(c2c[nH]c3ccccc23)C1=O [Bisindolylmaleimide V]	0.77 ± 0.0092
c1ccc2c(-c3ccncc3)c[nH]c2c1 [Rho Kinase Inhibitor III, Rockout]	0.683 ± 0.029
c1nc2c(NC3CCCCC3)nc(Nc3ccc(N4CCOCC4)cc3)nc2[nH]1 [Reversine]	0.398 ± 0.075
Nc1ccc(-c2cccc3c(=O)cc(N4CCOCC4)oc23)cc1	0.627 ± 0.056
Nc1[nH]nc2nnc(-c3c(-c4ccccc4)nn4ccccc34)cc12	0.779 ± 0.048
Oc1cccc(-c2nc(N3CCOCC3)c3oc4ncccc4c3n2)c1	0.513 ± 0.045
O=C(Nc1cccc(Nc2nccc(Nc3cccc(C(F)(F)F)c3)n2)c1)C1CC1 [Aurora Kinase Inhibitor III]	0.755 ± 0.05
CCC(CO)Nc1nc(NCc2ccccc2)c2ncn(C(C)C)c2n1 [Roscovitine, (S)-Isomer]	0.729 ± 0.057
COc1ccc(Cl)cc1NC(=O)Nc1cc(C)nc2ccccc12 [IGF-1R Inhibitor II]	0.798 ± 0.018
O=c1c(O)c(-c2ccc(O)c(O)c2)oc2cc(O)c(O)c(O)c12 [Quercetagetin]	0.64 ± 0.025
COc1cc2ncnc(Nc3cccc(O)c3)c2cc1OC [WHI-P180, Hydrochloride]	0.366 ± 0.045
CC[C@H](CO)Nc1nc(NCc2ccccc2O)c2ncn(C(C)C)c2n1 [Olomoucine II]	0.715 ± 0.028
NC(=O)Nc1sc(-c2ccccc2)cc1C(N)=O [IKK-2 Inhibitor VI]	0.695 ± 0.056
O=C1Cc2c([nH]c3ccc([N+](=O)[O-])cc23)-c2ccccc2N1 [Alsterpaullone]	0.812 ± 0.026
CCOc1nc(NC(=O)Cc2cc(OC)ccc2OC)cc(N)c1C#N [JNK Inhibitor VIII]	0.769 ± 0.053
